Test results taken from PubChem BioAssay AID750 (Sanford-Burnham Center for Chemical Genomics, 2007).
The whole screen tested about 86,000 compounds, of which about 140 (0.16%) were called active.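 How the source made its calls: active means activation factor of at least 2 for MT1-MMP transcription at 10 µM; inactive means the rest.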 Many of the other results were omitted from the sample, so actives are more common in it than they were.

Experiment: MT1-MMP promoter reporter activation – cell-based, luciferase luminescence, primary screen (AID 750)
Settings: HT1080 MT1-MMP promoter luciferase reporter, overnight, at 10 µM, hits give high values

Compound	activation factor
CCOC(=O)c1ccccc1NS(=O)(=O)c1ccc(OC)cc1	1 (inactive)
CCOc1ccc(NC(=O)c2ccccc2NS(C)(=O)=O)cc1	1.3 (inactive)
CCOc1ccccc1NC(=O)c1cccnc1	1.3 (inactive)
CN(C)S(=O)(=O)c1ccc(NC(=O)COC(=O)c2n[nH]c3ccccc23)cc1	1.3 (inactive)
CCCNC(=O)CN(Cc1ccccc1F)S(=O)(=O)c1ccc(C)cc1	1.3 (inactive)
CN(C)c1ccnc2sc3c(=O)n(-c4ccc(Cl)cc4)cnc3c12	1.5 (inactive)
S=C1NC(c2ccccc2)=NCN1c1ccc(Br)cc1	1.2 (inactive)
CCOC(=O)c1ccc2c(c1)nc(C)n2CC	1.6 (inactive)
Cc1cc(N/C=C\C(=O)c2ccc(Cl)c(Cl)c2)no1	2.1 (active)
CCOc1ccc(NC(=O)CCS(=O)(=O)c2ccc3c(c2)CCCN3C(=O)CC)cc1	1.1 (inactive)
COc1ccc(N2CCN(C(=O)CNC(=O)c3ccc(C(C)(C)C)cc3)CC2)cc1	1.1 (inactive)
Cc1cc(-c2ccccc2)nc(N2CCC(C(=O)NC34CC5CC(CC(C5)C3)C4)CC2)n1	1.3 (inactive)
Cc1ccc(S(=O)(=O)NCC(=O)N(CC(=O)NC(C)(C)C)Cc2cccs2)cc1	1.1 (inactive)
CCCCc1nc(NCCN)c(C#N)c2c1CSC(C)(C)C2	1.4 (inactive)
Cc1cc(Oc2ccccc2)nc(N2CCOCC2)n1	1.1 (inactive)
COc1ccccc1NC(=O)/C=C/C(N)=O	1.3 (inactive)
OC(CN1C2=NCCCN2c2ccccc21)c1ccc(Br)cc1 (stereo not given)	1.2 (inactive)
O=C1/C(=C/c2cccs2)CCc2ccccc21	1.8 (inactive)
CCOc1cc(NC(=O)c2cnccn2)c(OCC)cc1NC(=O)c1ccc(C)cc1	1.3 (inactive)
O=C(c1cc2c(s1)CCC2)N1CCN(c2ccccc2)CC1	1.1 (inactive)
CCN(CC(=O)NC1CCS(=O)(=O)C1)c1nc(-c2cccnc2)nc2ccccc12 (stereo not given)	1.1 (inactive)
COC(=O)CSc1nc2c(c(C3CC=CCC3)c1C#N)CCC2 (stereo not given)	1 (inactive)

Compound	activation factor
CC(C)(C)N1CC(c2nc3ccccc3n2Cc2ccc(F)cc2)CC1=O (stereo not given)	1.2 (inactive)
CCN1CCCC1Cn1cnc2c([nH]c3cc(OC)ccc32)c1=O (stereo not given)	1.1 (inactive)
CCCNC(=O)c1ccc(Cl)c(Cl)c1	1 (inactive)
Cc1ccc(C(CC(=O)O)Nc2nc(N3CCCCC3)nc(N3CCCCC3)n2)cc1 (stereo not given)	2 (active)
CCOC(=O)c1[nH]c(C)c(C(=O)OCC(=O)N2c3ccccc3CC2C)c1C (stereo not given)	1 (inactive)
CCOc1ccc(-c2nc(C)sc2CC(=O)O)cc1	1 (inactive)
CCCNC(=O)NCc1ccc(N2CCCC2=O)cc1	1.1 (inactive)
CC(C)C[C@@H](N)c1nnc(SCC(=O)c2ccc(Cl)cc2)o1	1.1 (inactive)
CC(C)CCNC(=O)CC1C(=O)N(Cc2ccccc2)C(C)c2nc3ccccc3n21 (stereo not given)	1 (inactive)
O=C(/C=C/c1ccc(Cl)cc1Cl)c1cccnc1	1 (inactive)
O=C(OC1CCCCC1=O)c1cccc(S(=O)(=O)NCc2ccccc2)c1 (stereo not given)	1.2 (inactive)
O=C(NCCc1ccccc1)c1ccc(OCCOc2ccccc2)cc1	1 (inactive)
Cc1ccc(-n2nc3cc(C)c(NC(=O)c4cccnc4)cc3n2)cc1	1.5 (inactive)
COC(=O)C1=C(C)N=C2SC(C)C(=O)N2C1/C=C/c1ccccc1 (stereo not given)	1.1 (inactive)
CCOC(=O)Nc1sc(C(=O)N(C)C)c(C)c1C(=O)OCC	1 (inactive)
COc1ccc(C2=NOC3(CC(=O)N(c4ccc(Cl)cc4)C3=O)C2)c(OC)c1 (stereo not given)	1 (inactive)
CN1CCN(C(=O)Cn2c(C(F)(F)F)nc3ccccc32)CC1	1.2 (inactive)
O=C1/C(=C\Nc2ccccc2)CCN1c1ncccn1	1.9 (inactive)
CCOc1ccc(S(=O)(=O)NCCSc2ccccc2)cc1	1.1 (inactive)
COC(=O)c1ccc(NC(=O)Nc2ccc(C)cc2)cc1	1.6 (inactive)
O=C1C2N=NN(CC(=O)N3N=C(c4cccc5ccccc45)CC3c3ccccc3)C2C(=O)N1c1ccccc1 (stereo not given)	1.2 (inactive)
COc1ccc(N(CC(=O)NC2CCCCC2)C(=O)CNC(=O)c2ccco2)c(OC)c1	1.2 (inactive)

Compound	activation factor
CCOc1ccc(NC(=O)CN(C)CC(=O)Nc2cccc(Cl)c2C)cc1OCC	0.9 (inactive)
NC(=O)c1ncc(C(F)(F)F)cc1Oc1ccc(F)cc1	1.1 (inactive)
Cc1cccc(C(=O)N2CCCN(C(=O)c3cccc(C)c3)CC2)c1	1 (inactive)
CC(C)C(OC(=O)c1cccs1)C(=O)NC1CCCCC1 (stereo not given)	1.3 (inactive)
O=C(Nc1nncs1)c1cccc(S(=O)(=O)N2CCCCC2)c1	1 (inactive)
Cn1c(SCC(=O)NC2CCCCC2)nnc1-c1cc2ccccc2o1	1.4 (inactive)
N#Cc1ccc(C=NC(c2ccccc2)c2ccccc2)cc1	1.2 (inactive)
COc1ccc(C(c2nnnn2C2CCCCC2)N2CCN(c3ccccc3F)CC2)cc1 (stereo not given)	1.1 (inactive)
COc1cc(C)c(C(C)C)cc1S(=O)(=O)n1ccnc1	1.2 (inactive)
CCCCN(CC)CCNC(=O)c1[nH]c(C)c(C(C)=O)c1C	0.9 (inactive)
COC(=O)[C@H](Cc1ccccc1)NC(=O)[C@@H]1C[C@H]1[C@@H](NC(=O)OCc1ccccc1)c1ccccc1	1.1 (inactive)
Cn1c(Cc2cccc3ccccc23)nnc1SCC(=O)N1CCN(c2cccc(Cl)c2)CC1	1.1 (inactive)
COc1ccc(C2=NOC3(CC(=O)N(c4ccc(C)cc4)C3=O)C2)cc1 (stereo not given)	1.2 (inactive)
Cc1ccc(C2=CSC3=NS(=O)(=O)CCN23)cc1C	1.1 (inactive)
CC1CCC2(CC1)NC(=O)N(CC(=O)c1cccn1C)C2=O (stereo not given)	1.2 (inactive)
OC(COCCC12CC3CC(CC(C3)C1)C2)CN1CCCCC1 (stereo not given)	1.1 (inactive)
COc1ccccc1NC(=O)CC(NCCN(C)C)C(=O)O (stereo not given)	1 (inactive)
COc1ccc(CNc2ccc3c(c2)CCC3)cc1OC	1.1 (inactive)
CC1=NN(C(C)C)C(=O)C1	1.2 (inactive)
COc1ccc(NC(=O)CSc2nc(NS(=O)(=O)c3ccc(C)cc3)cc(=O)[nH]2)cc1	1.3 (inactive)
Cn1nc(C(F)(F)F)c2cc(NC(=O)OCC(C)(C)C)sc21	1 (inactive)
